According to PubChem BioAssay (Tox21):
Records with an inconclusive call do not appear. Activity calls are given as the source filed them. The call rests on the fitted dose curve. Non-standard residues stand in square brackets, D forms with d. Residues, ends and D or L forms follow the SMILES beside them. *: point of attachment. Sta = CC(C)C[C@H](N)[C@@H](O)CC(=O)O; Isovaleryl = CC(C)CC(=O)*

Assay: qHTS assay to identify small molecule agonists of the hypoxia (HIF-1) signaling pathway - cell viability counter screen (AID 1224844); further: nearly all actives have a fitted effect of over 50% in size
Conditions: HRE-bla ME-180 viability, CellTiter-Glo luminescence, 17 h; series mostly up to 76.8 µM; activity change, negative = cytotoxicity: at the top concentration
From the text: National Center for Advancing Translational Sciences [NCATS]
NIH Chemical Genomics Center [NCGC]
U.S. Environmental Protection Agency [EPA]
National Institutes of Environmental Health Sciences [NIEHS]
National Toxicology Program [NTP]
U.S. Food and Drug Administration [FDA]
Hypoxia-inducible factor-1 (HIF-1) is the major hypoxia-regulated transcription factor that controls cellular responses to low oxygen concentration. HIF-1 is composed of two subunits: hypoxia responsive HIF-1-alpha and constitutively expressed HIF-1-beta, which is also known as aryl hydrocarbon receptor nuclear translocator. During hypoxic conditions, HIF-1-alpha heterodimerizes with HIF-1-beta and translocates into the nucleus where the HIF-1 complex binds to the hypoxia-response element (HRE) and activates expression of target genes such as VEGF (vascular endothelial growth factor). The HIF-1 pathway is essential to normal growth and development, and is involved in the pathophysiology of cancer, inflammation, and ischemia.
Using a beta-lactamase reporter-gene under control of the hypoxia response element, a cell-based assay [CellSensor(TM) HRE-bla ME-180 from Life Technologies, Carlsbad, CA] was used to measure hypoxia-induced signaling. Tox21 10K library compounds were measured for their ability to induce the reporter gene activity. The cytotoxicity of the Tox21 compound library against HRE-bla ME-180 cell line was tested in parallel by measuring cell viability using CellTiter-Glo assay (Promega, Madison, WI) in the same assay wells.
Tox21 Assay Protocol Summary:
HRE-bla ME-180 cells were dispensed at 2,000 cells per well in 6 uL of assay medium containing 0.5% dialyzed FBS into black wall/clear-bottom 1536-well plates using a Multidrop Combi (Thermo Scientific, Waltham, MA) dispenser. After the assay plates were incubated at 37C and 5% CO2 for 5 hrs, 23 nL of compounds dissolved in DMSO, positive controls or DMSO only was transferred to each well of the assay plate using a Pintool station (Kalypsys, San Diego, CA). The assay plates were incubated at 37C and 5% CO2 for 17 hrs. One uL of LiveBLAzerTM B/G FRET substrate (CCF4-AM) (Life Technologies) was added to each well using a Flying Reagent Dispenser (FRD, Aurora Discovery, San Diego, CA). After 2 hr incubation at room temperature, fluorescence intensity (405 nm excitation, 460 nm and 530 nm emissions) was measured using an Envision plate reader (PerkinElmer, Shelton, CT). For cytotoxicity, 4 ul/well of CellTiter-Glo reagent was added into the assay plates using an FRD. After 30 min incubation at room temperature, the luminescence intensity was measured using a ViewLux plate reader (PerkinElmer).
On the % scale 0 is the no-effect control and ±100 the full control effect.

Row | SMILES | activity change, negative = cytotoxicity
1 | CN(C)c1cc(NC(=O)CNC(C)(C)C)c(O)c2c1C[C@H]1C[C@H]3[C@H](N(C)C)C(=O)C(C(N)=O)=C(O)[C@@]3(O)C(=O)C1=C2O | 3.67% [at 35.3 µM] (inactive)
2 | CC(C)CC(O)Cc1ccccc1 (stereo not given) | -0.546% (inactive)
3 | CCOC(=O)c1ccc(N(C)C)cc1 | 4.13% (inactive)
4 | CCCCCCCC(=O)N(C)C | 5.56% (inactive)
5 | Cc1cccc(N)n1 | 6.15% (inactive)
6 | N#CC1(N)CCCCC1 | 6.83% (inactive)
7 | CC/C=C\CCOC(=O)c1ccccc1 | 2.66% (inactive)
8 | Cc1ccc(S(=O)(=O)NC(=O)NN2CC3CCCC3C2)cc1 (stereo not given) | 5.43% [at 35.3 µM] (inactive)
9 | CSC(=O)c1cccc2nnsc12 | 7.99% (inactive)
10 | CO/N=C(\C(=O)O)c1csc(NC(=O)CCl)n1 | 5.75% [at 35.3 µM] (inactive)
11 | CC(=O)c1ccc2ccc3ccccc3c2c1 | 10.2% (inactive)
12 | CCN(CC)CC(=O)Oc1ccc(NC(C)=O)cc1 | -1.87% [at 35.3 µM] (inactive)
13 | COc1cnc(NS(=O)(=O)c2ccc(N)cc2)nc1 | 4.07% [at 35.3 µM] (inactive)
14 | CC(CC(=O)Cl)CC(C)(C)C (stereo not given) | 2.45% (inactive)
15 | NS(=O)(=O)c1cc2c(cc1C(F)(F)F)NCNS2(=O)=O | 7.72% [at 35.3 µM] (inactive)
16 | CNC(=O)c1c(I)c(NC(C)=O)c(I)c(C(=O)O)c1I | -0.494% [at 35.3 µM] (inactive)
17 | COc1cc(S(N)(=O)=O)cc(C(=O)O)c1OC | 2.66% [at 35.3 µM] (inactive)
18 | CC(C)c1cc(C(C)C)cc(C(C)C)c1 | 12.6% (inactive)
19 | O=C1CCCc2c(O)cccc21 | 0.814% [at 35.3 µM] (inactive)
20 | COC(=O)c1ccc(C(=O)O)cc1 | 3.24% (inactive)

Row | SMILES | activity change, negative = cytotoxicity
21 | CC(C)C(=O)Nc1cccc(C2CN3CCSC3=N2)c1 (stereo not given) | 3.13% [at 35.3 µM] (inactive)
22 | O=C(O)CCC(=O)Nc1ccc(S(=O)(=O)Nc2nccs2)cc1 | 16.6% [at 35.3 µM] (inactive)
23 | CCCCN(CCCC)CCCCCCN(CCCC)CCCC | 8.99% (inactive)
24 | CCN1CCN(C(=O)N[C@@H](C(=O)N[C@@H]2C(=O)N3[C@@H]2SC(C)(C)[C@H]3C(=O)O)c2ccccc2)C(=O)C1=O | -3.54% [at 35.3 µM] (inactive)
25 | O=CN1CCCCC1 | -0.739% (inactive)
26 | CCCCC(CC)CCC(CC(C)C)OS(=O)(=O)O (stereo not given) | -16.2% (inactive)
27 | CC(C)(C)C(=O)CC(=O)C(C)(C)C | -8.78% (inactive)
28 | CCc1ccc(CC)cc1 | 13.3% (inactive)
29 | CC(C)CC(=O)N[C@H](C(=O)N[C@H](C(=O)N[C@@H](CC(C)C)[C@@H](O)CC(=O)N[C@@H](C)C(=O)N[C@@H](CC(C)C)[C@@H](O)CC(=O)O)C(C)C)C(C)C (Isovaleryl-VV[Sta]A[Sta]-OH) | 1.29% [at 35.3 µM] (inactive)
30 | Cc1ccc2ccccc2n1 | 6.39% (inactive)
31 | Cc1ccc(NC(N)=O)cc1 | -0.122% (inactive)
32 | Cc1ccc2cccnc2c1 | -3.77% (inactive)
33 | N#Cc1cc(NC(=O)C(=O)O)c(Cl)c(NC(=O)C(=O)O)c1 | 4.6% [at 35.3 µM] (inactive)
34 | CCCCNCC | -5.7% (inactive)
35 | C[C@@H]1CCC[C@H](C)N1CCCC(O)(c1ccccc1)c1ccccn1 (stereo not given in full) | 4.49% [at 35.3 µM] (inactive)
36 | CCCCCCCOC(C)=O | -0.505% (inactive)
37 | NNC(=O)CCCCC(=O)NN | 10.9% (inactive)
38 | O=c1c(O)c(O)c1=O | -18.1% (inactive)
39 | CC(C)(O)c1ccc(C(C)(C)O)cc1 | 10.6% (inactive)
40 | CN1C(CCl)Nc2cc(Cl)c(S(N)(=O)=O)cc2S1(=O)=O (stereo not given) | 3.47% [at 35.3 µM] (inactive)
